The campaign covered roughly 52,000 compounds. About 4,300 (8.3%) were called active. Cut-off read from the data, not from the text of the source: active = survival mostly below about 52% (no sharp cut-off); inactive = mostly above about 56%. The list comes from a sample in which actives are over-represented; it also holds similar structures and randomly drawn compounds.

This experiment concerns DeltatarO mutant. Put plainly: S. aureus survival, RN4220 and DeltatarO strains – OD600, teichoic acid synthesis inhibitors, primary screen (AID 463173). The note with it: S. aureus RN4220 wild type/DeltatarO growth, OD600, 18 h, stronger effect = lower value, screened at 18.75 µg/mL (by protocol).
In the case of `CCOC(=O)C1CCN(C(=O)Cn2nc(CC)n3c(cc4sccc43)c2=O)CC1`, the survival is 134% (inactive).
Consider `CCOC(=O)c1cc(NC(=O)c2ccc(C)cc2)c(=O)n2c1oc1ccccc12`, for which the survival is 52% (inactive).
Turning to `CCOC(=O)c1cc(C)n(CC2CCC(C(=O)Nc3ccc(C(=O)OC)cc3)CC2)c1C` (configuration not stated), the survival was 69% (inactive).
In the case of `O=S(=O)(c1ccc2oc(-c3cccnc3)nc2c1)c1ccc2oc(-c3cccnc3)nc2c1`, the survival was 64% (inactive).
In the case of `CN(c1ccc(O)cc1)c1nc(-c2cccs2)cs1` it was 1% (active).
Consider `O=C(COc1ccc(Cl)cc1)Nc1nnc(S(=O)(=O)N2CCCCCC2)s1`, for which the survival was 55% (active).
For `Cc1ccccc1C(=O)Nc1cccc(C(=O)OCc2cc(=O)n3c(C)csc3n2)c1`, the survival is 87% (inactive).
In the case of `CCOC(=O)Cn1c(=O)oc2cc(S(=O)(=O)N3CCN(c4cccc(Cl)c4)CC3)ccc21` it was 65% (inactive); in that of `COc1cccc(C2CC(=O)N(c3ccc(F)cc3)C3=C2C(=O)OC3)c1OC` (configuration not stated), 75% (inactive).
With `Cc1noc(/C=C/N(C)C)c1S(=O)(=O)N1CCCC(C(=O)Nc2cccc(F)c2)C1` (configuration not stated), the survival was 90% (inactive).
`COc1cc(C2CC(=O)c3c([nH]c(C(=O)OC4CCCC4)c3C)C2)cc(OC)c1OC` (configuration not stated): the survival was 51% (active).
In the case of `CC(C)c1ccc(NC(=O)CN2C(=O)CCc3cc(S(=O)(=O)N4CCOCC4)ccc32)cc1`, the survival is 87% (inactive).
With `COc1ccc(NC(=O)c2cnc(Nc3ccc(C)c(Cl)c3)c3ccccc23)c(OC)c1`, the survival was 63% (inactive).
With `Cc1cccc(C(=O)NNc2ncnc3c2cnn3-c2ccc(C)cc2C)c1`, the survival is 106% (inactive).
In the case of `N#Cc1c(N2C(=O)C3C4C=CC(C4)C3C2=O)sc2c1CCCC2` (configuration not stated) it was 71% (inactive); in that of `NC(=O)CSc1ncc2c(n1)-c1ccccc1N(Cc1ccccc1)S2(=O)=O`, 89% (inactive); in that of `COc1ccc(OCCCn2c(C3CC(=O)N(c4ccc(F)cc4)C3)nc3ccccc32)cc1` (configuration not stated), 66% (inactive).
Take `O=C(COc1ccccc1)NCCc1csc(-c2cccc(F)c2)n1`: the survival was 78% (inactive).
Regarding `CC(C)c1ccc2c(c1)-c1ccccc1S(=O)(=O)N2CC(=O)N1CCCCC1`, the survival was 85% (inactive).
As to `COc1ccc(C)cc1S(=O)(=O)N1CCN(c2cccc(Cl)c2)CC1`, the survival was 59% (inactive).
As to `CSc1nc2sc3c(c2c(=O)n1-c1ccccc1C)CCCC3`, the survival is 97% (inactive).
On to `COc1ccc(CCNC(=O)Cc2c(C)c3c(cc(C)c4c(C)c(C)oc43)oc2=O)cc1OC`, for which the survival is 83% (inactive).
As for `CCC1CN(C(=O)Nc2cc(Cl)c(OC)cc2OC)c2ccccc2O1` (configuration not stated), the survival is 61% (inactive).
Take `CCCCNCc1cccn1-c1sc2c(c1C#N)CCCC2`: the survival was 109% (inactive).
For `O=C(Nc1ccc(S(=O)(=O)N2CCCCC2c2cccnc2)cc1)c1ccc(Br)cc1` (configuration not stated), the survival is 92% (inactive).
Consider `CCOC(=O)c1c(-c2ccccc2)oc2ccc(NS(=O)(=O)c3cc(C)c(C)cc3C)cc12`, for which the survival was 63% (inactive).
For the compound `CC1=C(C(=O)Nc2cccc(F)c2)C2(CCCCCC2)OC1=O`, the survival is 70% (inactive).
Consider `CN(C)CCCNC(=O)C(=O)NCC(c1ccc2c(c1)OCO2)N1CCOCC1` (configuration not stated), for which the survival is 106% (inactive).
For `COc1ccc(OC)c(S(=O)(=O)N2CCC(n3c(C)nc4cccnc43)CC2)c1`, the survival is 73% (inactive).
Take `CN(C)C(=O)c1c(NC(=O)c2ccccc2F)sc2c1CCCC2`: the survival is 76% (inactive).
Consider `Cc1cccc(-c2nc3cc(NC(=O)COc4ccccc4F)ccc3o2)c1`, for which the survival is 103% (inactive).
As for `COc1ccc(-c2nc(-c3ccccc3)c(-c3ccc(O)cc3)[nH]2)cc1`, the survival is 1% (active).
For the compound `Cc1nc2ccc(C(=O)N3CCN(Cc4ccccc4)CC3)cc2[nH]1`, the survival was 104% (inactive).
Under `CCCc1nn2c(=O)cc(COC(=O)c3cccc(NC(=O)CCc4ccccc4)c3)nc2s1` stands 131% (inactive); under `O=C(CCCc1nc(-c2ccc(Cl)cc2)no1)NCc1ccco1`, 54% (inactive); under `CCOC(=O)c1c(NC(=O)c2cc(C)on2)sc(C)c1C`, 47% (active).
As to `Cc1ccccc1NC(=O)c1c(NC(=O)C(F)(F)F)sc2c1CCCCC2`, the survival was -3% (active).
`O=C(NC1CCCC1)c1ccc2c(c1)N(Cc1ccccc1F)C(=O)c1ccccc1S2`: the survival was 81% (inactive).
As to `COCCCNC(=O)c1ccc(Cn2c(=O)c3cccn3c3cccnc32)cc1`, the survival was 70% (inactive).
Turning to `CCC(Oc1ccc(F)cc1)C(=O)Nc1cc(-c2ccc(C)cc2)no1` (configuration not stated), the survival was 54% (inactive).
In the case of `Cc1ccc(-c2nc3ccccn3c2Nc2ccc3c(c2)OCO3)cc1`, the survival was 73% (inactive).
`COc1ccc(OC)c(NC(=O)C2CCN(S(=O)(=O)c3ccc4c(c3)CCCC(=O)N4)CC2)c1`: the survival was 88% (inactive).
Consider `COc1ccc(NC(=O)c2c(N)c(C(=O)c3ccc(C)cc3)n3ccccc23)cc1OC`, for which the survival is 82% (inactive).
For the compound `Cc1nn(CCCC(=O)NCc2ccc(F)cc2)c(=O)c2c1sc1ccccc12`, the survival is 85% (inactive).
Turning to `CN1CCN(C(=O)C2CCN(S(C)(=O)=O)CC2)CC1`, the survival is 83% (inactive).
As to `COc1ccc(C)c2sc(NC(=O)c3ccc(S(=O)(=O)N4CCCC4)cc3)nc12`, the survival is 101% (inactive).
In the case of `CN(C)C(=O)c1c(N)no[n+]1[O-]`, the survival was 56% (active).
On to `Cc1ccc(-n2ncc(C(=O)NCCN3CCN(C)CC3)c2C2CCN(C(=O)OC(C)(C)C)CC2)c(C)c1`, for which the survival is 92% (inactive).
Turning to `Cc1cccc(C(=O)Nc2ccc(-c3nc4cc(C(C)C)ccc4o3)cc2)c1`, the survival is 34% (active).
Take `CCCc1cc(=O)[nH]c(Nc2cc(Cl)ccc2OC)n1`: the survival was 68% (inactive).
`COc1ccc(Cl)cc1NC(=O)CN1c2ccccc2S(=O)(=O)c2ccccc21`: the survival was 75% (inactive).
Under `Cc1ccc(NC(=O)CCNS(=O)(=O)c2cccc3nonc23)cc1Cl` stands 39% (active).
`COc1ccc(OC)c(CNC(=O)c2nn(C)c3c2CS(=O)(=O)c2ccccc2-3)c1`: the survival is 74% (inactive).
Consider `Cc1noc(-c2ccccc2OCC(=O)Nc2cccc([N+](=O)[O-])c2)n1`, for which the survival is 60% (inactive).
Regarding `O=C(Nc1ccc2oc(-c3ccc(O)c(Br)c3)nc2c1)c1cc2ccccc2o1`, the survival was 49% (inactive).
In the case of `Cc1cccc(C)c1NC(=O)c1nc(S(C)(=O)=O)ncc1N(Cc1ccc(F)cc1)Cc1ccco1` it was 46% (inactive); in that of `O=S(=O)(NCc1ccccc1)c1ccc(-c2cnc(C3CC3)o2)cc1`, 71% (inactive).
Under `COC(=O)c1cc(S(=O)(=O)NCC2CCN(Cc3ccc(F)cc3)CC2)cn1C` stands 109% (inactive); under `O=C(Cn1c(=O)sc2ccccc21)Nc1cccc(Cl)c1`, 83% (inactive).
In the case of `S=C(NC12CC3CC(CC(C3)C1)C2)N1CCOCC1`, the survival was 98% (inactive).
For the compound `COc1ccc(OC)c(C2Nc3c(C)cc(C)cc3-c3cc(C)nn32)c1` (configuration not stated), the survival is -3% (active).
`Cc1c(C=Nc2ccc(Cl)cc2)c(O)n(C)c(=O)c1C#N`: the survival is 74% (inactive).
With `O=C(Nc1ccc(-c2nc3cc(NC(=O)c4ccc(F)cc4)ccc3o2)cc1)c1ccc(F)cc1`, the survival was 75% (inactive).
Take `CCc1ccc(OCC(=O)NC(Cc2c[nH]c3ccccc23)C(=O)O)cc1` (configuration not stated): the survival is 40% (active).
With `COc1ccc(-c2noc(=O)n2Cc2ccccc2)cc1`, the survival is 75% (inactive).
In the case of `COC(=O)c1c(C)sc(-c2c(-c3ccc4c(c3)OCCO4)[nH]c3c2c(=O)[nH]c(=O)n3C)c1O` it was 37% (active).
Take `O=C(COc1ccccc1)Nc1nnc(S(=O)(=O)Nc2ccccc2)s1`: the survival was 79% (inactive).
Under `O=C(CSc1cn(CC(=O)N2CCCC2)c2ccccc12)Nc1ccccc1C(F)(F)F` stands 66% (inactive); under `CCCCCC1CC(CC(=O)Nc2nncs2)C(=O)O1` (configuration not stated), 110% (inactive); under `N#Cc1c[nH]n2c(NC3CCCCC3)c(-c3ccccc3F)nc12`, 56% (inactive).
Regarding `Cc1ccc(Cl)cc1N1CCN(c2nc3ccc(C(=O)c4ccccc4)cc3n3cnnc23)CC1`, the survival was -4% (active).
In the case of `N#Cc1ccccc1NC(=O)CC1Nc2ccccc2NC1=O` (configuration not stated), the survival was 98% (inactive).
As for `COc1cc(NC(=O)c2noc3c2CC(C(C)(C)C)CC3)cc(OC)c1OC` (configuration not stated), the survival is 40% (active).
With `COc1ccccc1N1CCN(C(=O)CSc2n[nH]c(-c3ccccc3)n2)CC1`, the survival was 88% (inactive).
Under `Cc1ccc2oc(C(=O)Nc3nnc(CC(C)C)s3)cc(=O)c2c1` stands 63% (inactive); under `Cc1cccc(OCCOCCn2c(-c3ccc(Cl)cc3)nc3ccccc3c2=O)c1C`, 60% (inactive); under `C=CCc1cccc2cc(C(=O)NCCc3c(C)[nH]c4c(C)cccc34)c(=O)oc12`, 48% (inactive).
With `CCCSCCCNC(=O)C1CCN(C(=O)c2cc3sccc3n2C)CC1`, the survival is 109% (inactive).
In the case of `Cc1nn(CCC(=O)NCc2ccc(Cl)cc2)c(=O)c2nn(-c3ccccc3)c(C)c12`, the survival was 0% (active).
As for `CCOc1ccccc1NC(=O)C(=O)NCCc1sc(-c2cccc(F)c2)nc1C`, the survival is 90% (inactive).
In the case of `CC(=O)N1CCc2cc(Br)cc(S(=O)(=O)CCC(=O)N3CCN(c4ccccc4)CC3)c21` it was 53% (active); in that of `CCSc1ncc(Cl)c(C(=O)Nc2c(C(=O)Nc3cccc(C)c3)oc3ccccc23)n1`, 109% (inactive).
In the case of `Cc1ccc(C)c(Cn2c(SCC(=O)NCc3ccccc3)nc3ccccc32)c1` it was 73% (inactive); in that of `COc1ccc(OC)c(NC(=O)CN2C(=O)CCc3cc(S(=O)(=O)N4CCCCC4)ccc32)c1`, 32% (active).
Under `CCN(CC)S(=O)(=O)c1ccc2nc(NC(=O)c3ccc(Br)o3)sc2c1` stands 87% (inactive).
Regarding `N#C/C(=C(/O)CN1C(=O)c2ccccc2C1=O)c1nc2ccccc2[nH]1`, the survival was 76% (inactive).
With `Cc1ccc2[nH]c(=O)c(CN(C(=O)c3cccc(Cl)c3)C(C)(C)C)cc2c1`, the survival was 94% (inactive).

These data come from PubChem BioAssay AID463173 (ICCB-Longwood Screening Facility, Harvard Medical School, 2010).
